The whole screen tested about 220,000 compounds, of which about 3,300 (1.5%) were called active. Many of the other results were omitted from the sample, so actives are more common in it than they were. Unmarked numbers belong to inactive results.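 How the source made its calls: active means compounds that cut the protein-peptide binding signal by more than 50% relative to plate controls in a single-dose test; inactive means the rest.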
molecular target: Induced myeloid leukemia cell differentiation protein Mcl-1 (Homo sapiens) (UniProt Q07820); assay: Mcl-1/Noxa binding inhibitors, primary screen, biochemical, TR-FRET, 1536-well (AID 1022); conditions: TR-FRET Mcl-1/Noxa peptide binding, 2 h; at 21.7 µM; active compounds read high;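 further: His-tagged Mcl-1 with rhodamine Noxa BH3 peptide and terbium anti-His antibody; 0% = Mcl-1 plus Noxa peptide wells and 100% = peptide-only wells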
Sequence (Q07820 whole entry, looked up): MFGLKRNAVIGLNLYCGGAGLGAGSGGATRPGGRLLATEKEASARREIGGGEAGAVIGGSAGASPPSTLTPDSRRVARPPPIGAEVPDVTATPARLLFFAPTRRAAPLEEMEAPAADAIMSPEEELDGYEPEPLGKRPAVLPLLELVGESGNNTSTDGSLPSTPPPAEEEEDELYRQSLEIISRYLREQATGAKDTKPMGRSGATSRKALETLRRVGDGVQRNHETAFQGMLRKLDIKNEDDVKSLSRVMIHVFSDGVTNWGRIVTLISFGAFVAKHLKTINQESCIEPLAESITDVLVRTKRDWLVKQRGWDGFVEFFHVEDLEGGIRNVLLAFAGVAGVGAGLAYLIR

Q: How did the inhibition turn out when CCC(C)N1C(=S)SC(C)(C)C1N(O)C(=O)NC1CCCCC1 (centres undefined) was run?
A: The inhibition was -0.12%.

Q: CCCSc1nc2c(c(=O)n(C)c(=O)n2C)n1Cc1ccc(C)cc1 was tested. Which inhibition did it give?
A: Its inhibition is -4.96%.

Q: C=CCn1c(CSc2nc3ccccc3s2)nnc1SCC(=O)NCc1ccco1 was tested. Which inhibition did it give?
A: The inhibition was 51.2% (active).

Q: Cc1cc(N2CCN(c3ccc(F)cc3)CC2)n2ncnc2n1 was tested. Which inhibition did it give?
A: The inhibition was -1.64%.

Q: FC(F)(F)c1ccc(-n2cn[nH]c2=S)cc1 was tested. Which inhibition did it give?
A: Its inhibition is -8.38%.

Q: For C=C(C)CNC(=S)Nc1ccc(S(=O)(=O)Nc2cnc3ccccc3n2)cc1, which inhibition is on record?
A: Its inhibition is 6.78%.

Q: How did the inhibition turn out when COC(=O)/C=C\C(=O)Nc1cccc([N+](=O)[O-])c1 was run?
A: Its inhibition is 64.5% (active).

Q: For Cc1ccc(-c2ccc(/C=C(\C#N)C(N)=S)o2)c([N+](=O)[O-])c1, which inhibition is on record?
A: Its inhibition is 58.2% (active).

Q: How did the inhibition turn out when CCc1ccc2nc3sc(C(=O)Nc4nnc(CC)s4)c(N)c3cc2c1 was run?
A: The inhibition was 90.1% (active).

Q: For CN(C)c1ccc(C(CNC(=O)c2ccc(F)cc2)c2c[nH]c3ccccc23)cc1 (centres undefined), which inhibition is on record?
A: The inhibition was 75.8% (active).

Q: Which inhibition does the source give for Cc1c(C)c(C)c2[nH]c(=S)[nH]c2c1C here?
A: The inhibition was 2.53%.

Q: For N/C(=N\OC(=O)CCn1cccc(C(F)(F)F)c1=O)c1ccc(OC(F)(F)F)cc1, which inhibition is on record?
A: The inhibition was -5.59%.

Q: Which inhibition does the source give for CC1(C)CC(=O)C(N=Nc2c(F)cccc2F)=C(O)C1 here?
A: Its inhibition is -2.76%.

Q: How did the inhibition turn out when O=C(O)Cc1sc(-c2ccc(C(=O)O)cc2)nc1-c1ccccc1 was run?
A: The inhibition was 15.3%.

Q: Which inhibition does the source give for O=C(CSc1nnc(-c2ccco2)n1Cc1ccccc1)NC(=O)NCc1ccco1 here?
A: The inhibition was 31.8%.

Q: With COc1cc(OC)c(C(=O)Nc2ccc(N(C)C)cc2)cc1OC as the molecule, how does the inhibition read?
A: The inhibition was 51.8% (active).

Q: With O=C1CCCCC1C(=O)c1ccccc1 (centres undefined) as the molecule, how does the inhibition read?
A: The inhibition was 95% (active).

Q: C=CCn1c(SCC(=O)CC(=O)OCC)nc2cc(C(=O)N3CCC(C(N)=O)CC3)ccc2c1=O was tested. Which inhibition did it give?
A: Its inhibition is -5.71%.

Q: With Cc1nc2c(ncn2-c2ccccc2)c(=O)n1NC(=O)CN1CCCC1 as the molecule, how does the inhibition read?
A: The inhibition was 1.52%.

Q: For Cc1occc1C(=O)NNC(=S)NCC(C)C, which inhibition is on record?
A: Its inhibition is -22.4%.

Q: For COc1ccc(NC(=O)Nc2ccc3nsnc3c2)cc1, which inhibition is on record?
A: Its inhibition is 20.7%.

Q: With CN(C)c1cc(-c2ccc(F)cc2)oc(=O)c1Cl as the molecule, how does the inhibition read?
A: The inhibition was 11.2%.

Q: For Cc1ccccc1NC(=O)CN1C(=O)N/C(=C\c2cccn2-c2cccc(C(=O)O)c2)C1=O, which inhibition is on record?
A: The inhibition was 40.1%.

Q: With Cc1ccc(Nc2nc(Cl)c(C=O)s2)cc1 as the molecule, how does the inhibition read?
A: Its inhibition is 10.2%.

Q: Which inhibition does the source give for Clc1ccccc1CSc1nnc(-c2ccco2)c(-c2ccco2)n1 here?
A: Its inhibition is 109% (active).

Q: For C=CCn1c(SCC(=O)Nc2nc3ccccc3s2)nnc1-c1ccccc1O, which inhibition is on record?
A: The inhibition was 8.54%.

Q: O=C(/C=C/c1ccc(Cl)c([N+](=O)[O-])c1)c1cccnc1 was tested. Which inhibition did it give?
A: Its inhibition is 52.5% (active).

Q: CC(NC(=O)COC(=O)c1ccc(Cl)cc1O)c1ccc(F)cc1 (centres undefined) was tested. Which inhibition did it give?
A: The inhibition was 0.03%.

Q: With COc1cc(C(=O)Nn2c(O)c(C3=c4ccccc4=NC3=O)sc2=S)ccc1O as the molecule, how does the inhibition read?
A: The inhibition was 58.1% (active).

Q: Which inhibition does the source give for CCN(CC)CCN(C(=O)c1cccc([N+](=O)[O-])c1)c1nc2ccc(OC)cc2s1 here?
A: Its inhibition is 19.8%.

Q: Which inhibition does the source give for Cc1cc2c(cc1C)N(Cc1ccccc1)C1=NCCCN12 here?
A: The inhibition was -4.28%.

Q: With CS(=O)(=O)c1ccc(Cl)c(NC(=O)Nc2ccccc2)c1 as the molecule, how does the inhibition read?
A: Its inhibition is 2.41%.

Q: How did the inhibition turn out when Cc1nc(CNS(=O)(=O)c2cc([N+](=O)[O-])ccc2C)cs1 was run?
A: The inhibition was -0.49%.

Q: O=C(NCCN1CCOCC1)c1ccc2c(c1)N(Cc1ccc(Cl)cc1)CCS2 was tested. Which inhibition did it give?
A: Its inhibition is 16.4%.

Q: O=C(NCC1CCCO1)/C(=C\c1ccco1)NC(=O)c1ccccc1 (centres undefined) was tested. Which inhibition did it give?
A: Its inhibition is 4.51%.

Q: How did the inhibition turn out when CSc1n[nH]c(=S)n1N was run?
A: The inhibition was -7.77%.

Q: How did the inhibition turn out when O=C(NCc1cccnc1)Nc1cccc(NC(=O)NCc2cccnc2)c1F was run?
A: The inhibition was -1.36%.

Q: COC(=O)c1sc(=S)n(-c2ccccc2)c1N was tested. Which inhibition did it give?
A: The inhibition was 16.2%.

Q: With CCOC(=O)c1cn[nH]c1NC(=S)Nc1ccccc1 as the molecule, how does the inhibition read?
A: Its inhibition is 18.3%.

Q: With Brc1ccc2c(c1)[C@H]1OCC[C@H]1[C@@H](c1cccs1)N2 as the molecule, how does the inhibition read?
A: The inhibition was -3.81%.

Q: Cc1cc(-c2n[nH]c(=S)n2/N=C/c2ccco2)n[nH]1 was tested. Which inhibition did it give?
A: The inhibition was 5.82%.

Q: For CC(=O)Nc1cccc(C(=O)Nc2nc(C)cs2)c1, which inhibition is on record?
A: The inhibition was 18.4%.

Q: How did the inhibition turn out when Cc1nc(N)sc1N=Nc1c(C)n(C)n(-c2ccccc2)c1=O was run?
A: Its inhibition is 13%.

Q: With O=c1oc(-c2ccccc2NS(=O)(=O)c2ccc(Cl)cc2)nc2ccccc12 as the molecule, how does the inhibition read?
A: The inhibition was -43.7%.

Q: O=c1cc(CO)oc(C(Nc2cccc([N+](=O)[O-])c2)c2ccccn2)c1O (centres undefined) was tested. Which inhibition did it give?
A: Its inhibition is 70.7% (active).

Q: N#Cc1c(C(F)(F)F)cc(-c2cccs2)nc1N1CCCCC1 was tested. Which inhibition did it give?
A: The inhibition was -6.66%.

Q: For CCOC(=O)Cn1c(N)c(C(=O)OC)sc1=S, which inhibition is on record?
A: Its inhibition is 5.93%.

Q: Which inhibition does the source give for Cc1cc(NCc2cccnc2)no1 here?
A: The inhibition was -9.18%.

Q: Which inhibition does the source give for CN(C)C(=S)Nc1ccc(Br)cc1Cl here?
A: The inhibition was -1.61%.

Q: How did the inhibition turn out when O=C(NCC(c1cccs1)N1CCOCC1)c1cc(-c2ccccn2)nc2ccccc12 (centres undefined) was run?
A: Its inhibition is -1.37%.

Q: How did the inhibition turn out when C/C(=N\Nc1cccc(C(=O)O)c1)c1ccc2c(c1)Nc1ccccc1S2 was run?
A: Its inhibition is 78.5% (active).

Q: With CC(=O)NC(=S)Nc1ccc(NC(=O)c2cccnc2)cc1 as the molecule, how does the inhibition read?
A: The inhibition was 1.75%.

Q: Cc1ccc(OCC(=O)c2cc(C)n(Cc3ccco3)c2C)c([N+](=O)[O-])n1 was tested. Which inhibition did it give?
A: Its inhibition is 8.57%.

Q: Which inhibition does the source give for c1ccc(C2=Nc3cccc4cccc(c34)N2)cc1 here?
A: The inhibition was 37%.

Q: O=S(=O)(c1ccc(F)cc1)N1CC=C(c2ccccc2)CC1 was tested. Which inhibition did it give?
A: Its inhibition is -8.68%.

Q: For CCOC(=O)CN(C(=O)COc1nc(-c2ccccc2)cc(C)c1C#N)c1ccc(F)cc1, which inhibition is on record?
A: The inhibition was 7.27%.

Q: With O=C(OC1CCCCC1=O)c1cccc(S(=O)(=O)NCc2ccccc2)c1 (centres undefined) as the molecule, how does the inhibition read?
A: Its inhibition is -5.3%.

Q: How did the inhibition turn out when O=c1[nH]c(=S)[nH]c2[nH]c(=S)[nH]c12 was run?
A: The inhibition was 95.1% (active).

Q: With Cc1ccnc(Nc2nc3ccccc3s2)n1 as the molecule, how does the inhibition read?
A: The inhibition was -8.28%.

Q: For O=C(C1=C(O)C(=O)N(Cc2ccccc2)C1c1ccco1)c1ccco1 (centres undefined), which inhibition is on record?
A: The inhibition was 24.5%.

Q: How did the inhibition turn out when CC(NCc1ccccc1OC1CCCC1)c1ccccc1 (centres undefined) was run?
A: The inhibition was -3.22%.

Q: Which inhibition does the source give for CC(C)Cc1nc(Cl)c(C#N)c2c1CCC2 here?
A: The inhibition was 1.09%.

Q: How did the inhibition turn out when COc1ccccc1-n1c(SCC(=O)O)nc2sc3c(c2c1=O)CCC3 was run?
A: Its inhibition is 12.5%.

Q: How did the inhibition turn out when CN(C)S(=O)(=O)c1ccc(C(=O)NCC(C)(C)N2CCOCC2)cc1 was run?
A: The inhibition was 7.92%.

— PubChem BioAssay AID1022 (Emory University Molecular Libraries Screening Center, 2008)
